# Screening results: PubChem, National Center for Advancing Translational Sciences (NCATS)
# This is a sample that favours compounds with a hit; in the whole collection about 4.6% have one here.
# D1 antagonist: antagonists of human D1 dopamine receptor. activity change, negative = inhibition, % at 10 µM. actives 3.2% (n = 360,000). P21728. HEK293 TREx D1 cells, calcium flux, dopamine EC80; stronger effect = lower value; in the data active means activity change below about -30%; further: on the % scale 0 is the no-effect control and ±100 the full control effect
#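 Antagonism measured as reduced calcium response to an EC80 dopamine addition following 180 s compound pre-read; cells were inducible HEK293 Trex D1 plated overnight at 30 C, read kinetically at 1 cycle/sec.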
# D1 agonist: human D1 receptor agonism; activation, % at 2 µM; actives 1% (n = 360,000); P21728; HEK293 T-REx D1 cells, calcium flux, agonist mode; AID 504660; further: 0% is about no effect
#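 Inducible HEK293 T-REx D1 cells, force-coupled to calcium signalling, were plated at 4000 cells/well with tetracycline and held overnight at 30 C. After no-wash calcium dye loading, compound-evoked calcium rise over 180 s flagged agonists.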
# D1 potentiator: potentiators of human D1 dopamine receptor; P21728; HEK293 TREx D1 cells, calcium flux, dopamine EC20 potentiation; potentiation, % at 10 µM; actives 0.036% (n = 360,000); AID 504651; in the data active means potentiation above about 30%; further: 0% is about no effect
# TRHR agonist-1: agonists of human TRH receptor | P34981 | TRHR cells, calcium flux fluo-8, FDSS agonist mode | activation, % at 2 µM | actives 0.18% (n = 360,000) | AID 493084; further: 0% is about no effect
# Target sequence (P34981 whole entry, looked up): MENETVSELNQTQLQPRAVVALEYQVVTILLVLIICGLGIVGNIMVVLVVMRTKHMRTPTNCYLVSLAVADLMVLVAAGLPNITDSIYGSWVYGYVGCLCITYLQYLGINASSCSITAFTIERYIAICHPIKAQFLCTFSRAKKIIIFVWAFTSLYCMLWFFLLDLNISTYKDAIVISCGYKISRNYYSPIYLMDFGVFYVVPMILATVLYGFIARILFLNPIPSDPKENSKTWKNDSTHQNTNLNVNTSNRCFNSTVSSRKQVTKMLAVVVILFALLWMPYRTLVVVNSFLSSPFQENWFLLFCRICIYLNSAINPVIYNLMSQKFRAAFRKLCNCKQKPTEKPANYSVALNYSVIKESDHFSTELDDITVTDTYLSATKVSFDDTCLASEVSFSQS
#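 TRHR-expressing cells, plated overnight in medium with 10% serum, were loaded with fluo-8 calcium dye at room temperature. After a 10 s baseline, library compound was pin-added and calcium release was recorded kinetically (ex 480/em 530) as agonist response.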
# TRHR enhancer-1: allosterically enhances the human TRH receptor; TRHR cells, fluo-8 calcium fluorescence, EC20 TRH enhancement; enhancement, % at 2 µM; actives 0.66% (n = 360,000); AID 493056; in the data active means enhancement above about 30%; further: 0% is about no effect
#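 TRHR-expressing cells loaded with fluo-8 calcium dye were read kinetically (ex 480/em 530) during compound addition, then stimulated with an EC20 of TRH (10 nM final). Enhancement of the Gq-mediated intracellular calcium response was scored.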
# TRHR enhancer-2: human TRH receptor allosteric enhancement confirmation; TRH receptor cell assay, enhancer confirmation qHTS; activity change, negative = inhibition, % at 46.1 µM; AID 493076; shares compounds with TRHR enhancer-1; 970 tested, under 10 active; active means well fitted curve in the direction sought with a large enough effect; inconclusive means small, poorly fitted or top-dose-only effect, or another doubt; inactive means no such curve, though single readings can be large; an effect the other way counts as inactive or inconclusive;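 further: compound effect scored on response to added TRH at EC20 of 10 nM; 0% is about no effect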
# TRHR agonist-2: human TRH receptor agonism confirmation. actives 8% (n = 970). TRHR-expressing cells, agonist activation read-out. shares compounds with TRHR enhancer-1. Potency, µM (top dose mostly 46.1 µM), inactives show at the highest dose activation, most hits filed as activators; active means well fitted curve in the direction sought with a large enough effect; inconclusive means small, poorly fitted or top-dose-only effect, or another doubt; inactive means no such curve, though single readings can be large; an effect the other way counts as inactive or inconclusive; further: potency means the concentration at half of the fitted maximal effect; 0% is about no effect; nearly all actives have a fitted effect of over 75% in size
# * hit, by the source's call; ? = inconclusive; / = not tested or not shown. Unless noted, no stated cut-off is given here; in the data, active means activation above about 30%; inactive means the rest.
SMILES,D1 antagonist,D1 agonist,D1 potentiator,TRHR agonist-1,TRHR enhancer-1,TRHR enhancer-2,TRHR agonist-2
CC1CCN(CCn2c(=S)[nH]c3cc4c(cc3c2=O)OCO4)CC1,4,1,3,0,-3,/,/
CCN(CC)CCNC(=O)Cn1c(=O)c2cccn2c2ccc(F)cc21,-12,3,-2,1,1,/,/
COC(=O)C1=C(C)N(Cc2ccco2)C(=O)N[C@H]1c1ccc(Br)cc1,28,-1,-2,1,2,/,/
Cc1cc(C(=O)Nc2ccccc2Cl)c2ccccc2n1,-4,3,2,1,7,/,/
O=C(CNC(=O)c1ccco1)Nc1ccc(OC(F)F)cc1,6,3,-6,0,50*,-4,-1%
Nc1ncnc(Nc2ccc(F)c(Cl)c2)n1,-12,1,1,0,45*,-2,2%
COC(=O)C1(C(=O)OC)NOC2C(=O)N(N(C)c3ncc(C(F)(F)F)cc3Cl)C(=O)C21 (stereo unspecified),4,1,-2,1,-1,/,/
Cc1cc(-c2nn(-c3ccccc3F)cc2CNCCc2cnc[nH]2)c(C)s1,-5,3,-2,0,51*,-2,1%
COc1ccccc1NC(=O)N1CC(=O)Nc2sc3c(c2C1c1ccccc1)CCCC3 (stereo unspecified),4,1,2,0,-2,/,/
CCCN1C(=O)/C(=C/c2ccc(N3CCOCC3)cc2)NC1=S,5,132*,-1,48*,13,?,16µM*
O=S(=O)(NC1CCCC(NS(=O)(=O)c2c(F)cccc2F)C1)c1ccc2c(c1)OCCO2 (stereo unspecified),-6,0,-2,3,10,/,/
COc1ccc(C(=O)N2CCN(Cc3ccccc3C(F)(F)F)CC2)cc1,-4,7,0,32*,-8,-3,1%
CCOc1ccc(CC2c3cc(OCC)c(OCC)cc3CCN2C(=O)c2cc(OC)c(OC)c(OC)c2)cc1OCC (stereo unspecified),6,4,-8,-1,1,/,/
CC(OC(=O)c1ccccc1O)C(=O)Nc1ccc(Cl)cn1 (stereo unspecified),-11,1,0,0,-4,/,/
COc1ccccc1NC(=O)CSc1nc2ccccc2c2nc(-c3ccccc3)nn12,6,0,-3,0,3,/,/
CC(OC(=O)CN1C(=O)C2CC=CCC2C1=O)C(=O)Nc1ccc(F)cc1Cl (stereo unspecified),5,8,-5,0,43*,3,7%
Cc1cccc(C(=O)Nc2c(C(=O)N3CCN(c4ccc(F)cc4)CC3)oc3ccccc23)c1,12,2,-4,6,-10,/,/
COC(=O)c1ccc(/C=C/c2nc3ccccc3c(=O)[nH]2)cc1,-12,0,4,38*,-6,-1,-1%
Cc1ccc(Cn2cc(CCC(=O)NC3CCC(C)CC3)c3ccccc32)cc1 (stereo unspecified),3,6,-1,0,1,/,/
O=S(=O)(NCC1(N2CCOCC2)CCCCC1)c1ccc(Cl)cc1C(F)(F)F,1,2,-4,46*,7,4,?
O=C(Cc1ccc(Cl)cc1)Nc1ccccc1C(=O)N1CCCC1,6,10,-4,0,70*,?,-1%
Cc1ccc(NCc2cccn2-c2nnc(N3CCC(C(=O)NCc4ccc(F)cc4)CC3)s2)cc1,-13,0,-6,0,-6,/,/
CCc1ccc(C(=O)NCC2COc3ccccc3O2)o1 (stereo unspecified),1,5,1,0,60*,-8,1%
Cc1nn(CCCC(=O)Nc2ccccn2)c(C)c1[N+](=O)[O-],17,2,0,0,47*,-4,1%
O=C(CN1CCCC1)N1c2ccccc2Sc2ccc(Cl)cc21,5,3,1,2,47*,-5,2%
SMILES,D1 antagonist,D1 agonist,D1 potentiator,TRHR agonist-1,TRHR enhancer-1,TRHR enhancer-2,TRHR agonist-2
O=C(N/N=C/c1c(O)n(-c2ccccc2Cl)c(=O)c2ccccc12)c1cccnc1,1,28,0,29,40*,8,?
CCOc1ccc(C2c3c(-c4ccc(C)cc4)n[nH]c3C(=O)N2c2ccc(Cl)cc2)cc1 (stereo unspecified),-1,8,-1,1,-1,/,/
Cc1nc(NCCCn2ccnc2)c2ccccc2n1,-1,1,-9,0,-8,/,/
O=C(COc1ccc(Cl)cc1)NCc1nnc(SCC(=O)Nc2ccccc2F)o1,-10,0,-4,0,44*,2,0%
CCCCn1c(=N)n(CC(=O)C(C)(C)C)c2ccccc21,35,3,-4,0,10,/,/
CN(C)CCCNc1oc(-c2ccccc2Cl)nc1S(=O)(=O)c1ccc(F)cc1,-15,15,-6,2,57*,?,?
COc1ccc(-c2cn3c(n2)sc2cc(C(=O)NC(C)C45CC6CC(CC(C6)C4)C5)ccc23)cc1 (stereo unspecified),-11,0,-4,0,-3,/,/
COc1cc(C(=S)N2CCOCC2)ccc1OC(=O)c1cccc(C)c1,-10,7,-1,-1,49*,-10,0%
CC1Cc2ccccc2N1C(=O)CSc1nnc2sc3ccccc3n12 (stereo unspecified),-3,0,2,0,63*,1,-1%
O=C(Cc1ccccc1)NC1CCN(Cc2ccccc2)CC1,-4,6,4,0,61*,1,-1%
CCc1ccccc1Nc1nc(N)nc(COC(=O)C2CCN(C(=O)c3ccc(F)cc3)CC2)n1,-1,4,-5,0,2,/,/
Cc1ccc(CC(=O)NCc2nc(-c3ccccc3)no2)cc1,1,0,-3,-1,-1,/,/
NS(=O)(=O)c1cccc(NC(=O)c2cc(=O)c3ccccc3o2)c1,-4,2,-3,1,11,/,/
O=C(Oc1ccccc1)c1ccc(COC(=O)c2cnccn2)cc1,-14,7,-8,-1,-8,/,/
COc1cc(C(=O)Nc2ccc(C(C)=O)cc2)c(Br)c(OC)c1OC,-3,6,-3,-1,-2,/,/
CC1CCCN(S(=O)(=O)c2ccc(NC(=O)CCN3C(=O)c4ccccc4C3=O)cc2)C1 (stereo unspecified),4,-1,0,38*,-4,-2,0%
CCOC(=O)Cc1csc(SCC(=O)NC2CCCC2)n1,-12,2,-8,0,52*,-5,0%
Cc1ccc(-c2c(C)sc3nc[nH]c(=O)c23)cc1C,-35*,2,-21,-1,47*,0,1%
